Bioassay records as filed in PubChem.
An excerpt weighted towards active compounds, which were near 2.5% of everything screened.
GC-B act: human GC-B receptor activators, primary screen, HEK293 GC-B cells, cGMP TR-FRET, EC30 CNP. AID 1920062, 2024. 0.11% of 370,000 active. activation, % at 10 µM. 0% at EC30 CNP, 100% saturating CNP. Atrial natriuretic peptide receptor 2 (Homo sapiens), P20594;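 active means activation at 10 µM reaching about 35% in either raw or pattern-adjusted values, limit read from the data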
Target sequence (P20594 whole entry, looked up): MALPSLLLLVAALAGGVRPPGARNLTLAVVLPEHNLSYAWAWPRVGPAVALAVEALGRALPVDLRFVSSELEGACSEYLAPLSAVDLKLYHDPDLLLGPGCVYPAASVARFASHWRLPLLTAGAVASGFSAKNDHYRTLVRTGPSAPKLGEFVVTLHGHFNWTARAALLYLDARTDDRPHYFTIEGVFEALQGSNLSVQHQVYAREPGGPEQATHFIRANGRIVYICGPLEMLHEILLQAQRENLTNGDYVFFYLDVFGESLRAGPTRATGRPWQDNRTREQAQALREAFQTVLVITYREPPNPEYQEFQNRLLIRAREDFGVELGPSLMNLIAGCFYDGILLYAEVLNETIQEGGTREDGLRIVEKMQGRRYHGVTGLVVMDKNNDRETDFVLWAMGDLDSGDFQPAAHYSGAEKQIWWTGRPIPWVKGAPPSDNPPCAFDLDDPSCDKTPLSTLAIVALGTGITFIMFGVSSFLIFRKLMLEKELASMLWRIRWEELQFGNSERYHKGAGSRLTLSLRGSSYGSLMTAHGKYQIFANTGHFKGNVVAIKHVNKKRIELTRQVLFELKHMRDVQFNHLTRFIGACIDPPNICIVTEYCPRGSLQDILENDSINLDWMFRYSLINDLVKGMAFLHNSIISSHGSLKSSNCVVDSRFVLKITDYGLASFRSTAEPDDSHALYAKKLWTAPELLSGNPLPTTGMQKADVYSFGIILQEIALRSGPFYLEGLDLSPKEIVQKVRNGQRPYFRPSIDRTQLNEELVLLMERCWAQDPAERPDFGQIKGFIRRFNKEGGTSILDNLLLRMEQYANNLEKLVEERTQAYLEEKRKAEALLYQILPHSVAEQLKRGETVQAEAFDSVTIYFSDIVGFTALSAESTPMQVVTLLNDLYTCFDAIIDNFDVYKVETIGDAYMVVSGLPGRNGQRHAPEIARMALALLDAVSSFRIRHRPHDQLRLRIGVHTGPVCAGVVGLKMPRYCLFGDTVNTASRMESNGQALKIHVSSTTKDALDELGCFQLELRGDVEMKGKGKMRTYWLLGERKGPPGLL
DYRK1A inh: rat Dyrk1A kinase inhibitors, primary screen, biochemical, single point, plate reader; Dual specificity tyrosine-phosphorylation-regulated kinase 1A (Rattus norvegicus), Q63470; ADP-Glo luminescence, NFATc1 peptide; inhibition, % at 12.5 µM; 0.43% of 310,000 active; in the data active means inhibition above about 50%;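 further: plate controls were vehicle with enzyme for no effect and no enzyme for full effect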
aDG glyco act: activators of alpha-DG glycosylation, primary screen, uHTS, Pro5-aDG cells, AlphaScreen; alpha-DG glycosylation AlphaScreen (IIH6); 0% Pro5, 100% B10-LARGE cell signal; activation, % at 10 µM; 0.22% of 360,000 active; AID 624168, 2012;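 active means activation of at least 8% versus controls, or a plate z-score of at least 8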;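 further: Pro5 are CHO cells carrying HIG-tagged alpha-DG that lacks glycosylation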
GC-A act: GC-A stimulated cGMP production enhancers – HEK293 GC-A cells, cGMP TR-FRET, EC30 ANP, primary screen. Atrial natriuretic peptide receptor 1 (Homo sapiens), P16066. 0% at EC30 ANP, 100% saturating ANP. activation, % at 10 µM. 0.14% of 370,000 active; in the data active means activation above about 40%
HSF-1 act: HSF-1 activators, primary screen, NIH3T3-HGL cells, MG132 stress, luminescence, single point. NIH3T3-HGL HSF-1 luciferase reporter, 8 h; 100% = twice DMSO control signal. activation, % at 9 µM. 1.7% of 300,000 active;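 active means mean replicate activation of at least 50% with a set share of replicates each reaching 50%; inconclusive means only one of those two conditions met; inactive means mean below 50% and too few replicates reaching it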;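 further: 0% = median of the neutral control wells and 100% = twice that signal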
HSF1 inh: HSF1 inhibitors in luciferase reporter cells, primary screen, cell-based, NIH3T3, luminescence; AID 2098, 2009; activity change, negative = inhibition, % at 7.5 µM (by protocol); NIH3T3-HGL HSE-luciferase, MG132-induced, luminescence 8 h; hits give low values; 0.77% of 300,000 active;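 active means more than half of replicate wells show activity change below -50%, luminescence cut by over half; inconclusive means some wells, but at most half, below -50%; inactive means no replicate well below -50%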;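 further: luciferase reports HSF-1 transcriptional activity via heat shock element; 0% = median of DMSO wells and -100% = zero luminescence signal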
* = called active by the depositor; ? = inconclusive; / = no result shown.

SMILES	GC-B act	DYRK1A inh	aDG glyco act	GC-A act	HSF-1 act	HSF1 inh
O=C(Nc1ncc(Cc2ccccc2Cl)s1)C1CCCO1 (stereo unspecified)	1	1	1	4	75*	35
CN=c1scc(-c2ccccc2F)n1/N=C(\C)c1cccnc1	-4	2	0	-10	78*	26
CC1CCc2nc(NC(=O)C3COc4ccccc4O3)sc2C1 (stereo unspecified)	-3	3	0	-1	-75	-71*
COc1ccc(-c2cn3ccccc3n2)cc1[N+](=O)[O-]	-2	-2	1	-4	55*	28
CSc1ccc(C2C(C#N)=C(N)N(c3ccccc3)C3=C2C(=O)CCC3)cc1 (stereo unspecified)	2	-9	0	-5	58*	22
Cc1cc(Br)ccc1NC(=O)C1CCN(C(=O)c2ccco2)CC1	-1	-5	0	3	15	-5
CCNC(=O)O/N=C(\C)c1sc(-c2ccc(Cl)cc2)nc1C	0	6	1	6	60*	34
CC(C)(C)NC(=O)c1ccc2c(c1)N(CC(=O)N1CCCCC1)C(=O)C(C)(C)O2	-1	0	0	2	66*	26
O=C1C=C(Nc2ccc(O)cc2)C(=O)c2ccccc21	-9	13	0	-4	64*	58
O=c1c2ccccc2oc2ccc(-c3ccc4cc[nH]c4c3)cc12	/	-7	0	/	/	/
Cc1ccc(C(=O)Nc2cccc(Oc3ccccc3)c2)o1	-2	10	0	3	58*	22
Cc1cnc(NC(=O)CSc2nnc(-c3cccs3)n2C)s1	0	-3	0	2	-19	-7
CC(=O)N(C)C1=C(N2CCOCC2)C(=O)c2ccccc2C1=O	/	10	5.5*	/	15	-4
Clc1ccccc1CSc1ncn(-c2ccccc2)n1	-1	13	0	-2	67*	42
CCC(c1nnnn1Cc1ccco1)N(Cc1cc2cc(C)cc(C)c2[nH]c1=O)CC1CCCO1 (stereo unspecified)	4	4	0	-4	64*	52
COc1ccc(/C=C(\C#N)C(=O)Nc2cc(C)c(Cl)cc2OC)cc1O	-12	-3	0	-9	-74	-64*
O=C1NC(Cc2ccc(O)cc2)c2nc3ccc(F)cc3c(=O)n2-c2cc3ccccc3cc21 (stereo unspecified)	65*	/	0	0	/	/
O=C(CCCN1C(=O)c2cccc3cccc(c23)C1=O)Nc1ccon1	-4	6	0	-5	113*	49
CN(CC(=O)Nc1ccc(N2CCOCC2)cc1)CC(=O)Nc1ccc(N2CCOCC2)cc1	-8	12	0	-4	-1	3
S=c1[nH]cc(Cc2ccccc2)s1	0	/	0	3	60*	27
COc1ccc(N2Cc3ccccc3C2=O)cc1	-3	17	0	7	54*	25
COc1ccc(C(c2c(C)n(C)n(-c3ccccc3)c2=O)c2c(C)n(C)n(-c3ccccc3)c2=O)cc1O	/	/	/	/	12	3
Cc1ccc(S/C=C\C(=O)c2ccccc2)cc1	1	-17	0	8	118*	85
COC(=O)Cc1nnc(Nc2cccc(C)c2)c2ccccc12	2	0	0	1	-16	-13
COc1cc(/C=C(\C#N)C(=O)Nc2cccc3ncccc23)ccc1O	/	/	/	/	63*	14
SMILES	GC-B act	DYRK1A inh	aDG glyco act	GC-A act	HSF-1 act	HSF1 inh
CC(=O)N/C(N)=N/c1nc(=O)c2ccccc2s1	-1	-1	0	-1	20	2
O=C1CC(c2ccc(O)c(O)c2)Oc2c1ccc(O)c2O (stereo unspecified)	5	34	0	3	/	/
O=C(NCCNC(=O)c1cccnc1)c1ccc(Br)cc1	2	-2	0	1	-16	-6
Cc1ccc(C(=O)Nc2cc3c(cc2Cl)OCCCO3)cc1	6	13	0	-7	29	13
CNC(=S)N(CCO)Cc1cc2cc3c(cc2[nH]c1=O)OCO3	3	6	0	4	-10	-3
COc1ccc(-c2[nH]ncc2CN(C)Cc2ccccn2)c(OC)c1	-6	/	1	-5	2	-2
Fc1c(F)c(F)c(CSc2nc3ccccc3[nH]2)c(F)c1F	0	2	0	2	56*	33
COc1ccc(-n2ncc3c(N4CCCCC4)ncnc32)cc1	/	34	0	/	-84	-81*
N#CCSc1ccccc1NC(=O)CN1C(=O)C(=O)N(Cc2ccccc2)C1=O	4	-2	0	0	/	/
CN(C(=O)c1cccc(NC(=O)Cc2cccc(NC(=O)C3CCCN(C(=O)C4CCCC4)C3)c2)c1)C1CC1 (stereo unspecified)	6	-4	0	1	/	/
Cc1ccc2c(CN3CCCCC3)cc(=O)oc2c1	2	1	0	6	3	3
O=C(O)C1CC=CCC1C(=O)Nc1ccc2c(c1)OCCO2 (stereo unspecified)	2	8	0	-2	-68	-62*
c1ccc2c(c1)Cc1cc(CN3CCOCC3)ccc1-2	-2	3	0	3	56*	41
Cc1ccc(NC2=CC(=O)CC(c3ccccc3)C2)cc1 (stereo unspecified)	0	-7	0	-4	3	1
CCOC(=O)[C@]12CCCCC/C=C\1N(CCc1ccc(Cl)cc1)C(=O)[C@H]2CC(=O)NCc1ccccc1	-6	/	/	-5	/	/
CC(=O)Nc1ccc(S(=O)(=O)Nc2cccc(-c3csc(C)n3)c2)cc1	-2	3	0	-2	3	-3
O=C(Nc1nc(-c2ccccn2)cs1)c1cc(Cl)ccc1[N+](=O)[O-]	6	-1	-1	7	70*	34
O=C(Nc1ccc2c(c1)OCCO2)N1CCN(c2ccccc2)CC1	0	-4	0	4	-59	-57*
O=S(=O)(c1ccc(OCC(O)CN2CCC(Cc3ccccc3)CC2)cc1)N1CCOCC1 (stereo unspecified)	-3	-9	0	-3	-13	-9
Cc1cccc(NC(=O)c2onc3c2CCCC3)c1C	-1	17	0	2	65*	19
